HCV NS3h FP: hepatitis C NS3 helicase inhibition, primary screen; NS3h Cy5-dT15 DNA binding, fluorescence polarization; inhibition, % at 100 µM; hit rate 1.6% among 16,000;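 active means inhibition above the average over every tested compound plus 3 SD, cut at about 40% in these data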
Cy5 interf NS3h: Cy5 fluorescence interference, HCV helicase counter-screen; fluorescence interference ratio at 100 µM; hit rate 6% among 16,000; AID 720488; Cy5-dT15 DNA with NS3h; actives lie on both sides; signal over control mean, under 1 quenches;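 active means compound fluorescence over control fluorescence at most 0.8, a quencher, or at least a set upper limit, an enhancer; inactive means ratio between 0.8 and the set upper limit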
NS3h confirm: hepatitis C NS3 helicase inhibition, confirmation; shares compounds with HCV NS3h FP; hit rate 20% among 240; NS3h binding to Cy5-dT15 DNA, fluorescence polarization; inhibition, % at 100 µM; AID 720485;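 active means percent inhibition of 50% or more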
SSB FP counter: counter-screen for HCV NS3 helicase inhibitors: E. coli SSB binding | shares compounds with HCV NS3h FP | E. coli SSB binding Cy5-dT15, fluorescence polarization | inhibition, % at 100 µM | hit rate 40% among 240;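 active means inhibition of at least 50%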;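 further: displacers lower Cy5 polarization so higher inhibition means more SSB displaced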
Target sequence (P0AGE0 whole entry, looked up): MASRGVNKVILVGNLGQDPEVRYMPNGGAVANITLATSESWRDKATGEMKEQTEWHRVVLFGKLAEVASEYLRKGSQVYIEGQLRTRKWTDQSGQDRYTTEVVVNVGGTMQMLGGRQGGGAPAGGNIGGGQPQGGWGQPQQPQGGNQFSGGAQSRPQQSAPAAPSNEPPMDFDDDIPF
Cy5 SSB interf: enhances or quenches Cy5-DNA fluorescence with E. coli SSB | shares compounds with HCV NS3h FP | Cy5-dT15/E. coli SSB fluorescence interference; actives lie on both sides | fluorescence interference ratio at 100 µM | hit rate 8% among 240;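 active means fluorescence interference ratio at or above 1.2, signal boosting, or at or below 0.8, signal quenching; inactive means ratio between 0.8 and 1.2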
Cy5 fluor confirm: Cy5 fluorescence interference, confirmation counter-screen | shares compounds with HCV NS3h FP | Cy5-dT15 DNA/NS3h fluorescence interference counterscreen | fluorescence interference ratio at 100 µM, hits read low | hit rate 44% among 240 | AID 720489;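 active means fluorescence interference ratio at or below 0.8 quencher or at or above a set limitenhancer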
Each line names hits and unclear results; the compound was inactive in the other large screens (follow-up assays come after a bar, where shown). Most compounds without a hit are left out; they make up all but 6.9% or so of the library.

COc1ccc(C2c3c(c4ccccc4oc3=O)Oc3c2c(=O)oc2ccccc32)cc1Cn1nc(C)c([N+](=O)[O-])c1C	none
O=C1NC(=O)C(=Cc2ccccc2OCCOc2ccc([N+](=O)[O-])cc2)C(=O)N1	none
O=C1NC(=S)N(c2ccc(Br)cc2)C(=O)/C1=C/c1ccc(-c2ccccc2C(=O)O)o1	none
COC(=O)N1[C@H](c2ccccc2)[C@@H]1c1ccccc1	Cy5 interf NS3h 0.677
CCC1(c2ccccc2)C(=O)NC(=O)N(C(=O)c2ccccc2Br)C1=O (stereo not given)	none
O=C(Nc1nc2ccccc2s1)C(Cl)(Cl)Cl	none
COc1ccc(C(=O)NC(Cc2cnc[nH]2)C(=O)O)cc1 (stereo not given)	none
Cc1cccc(N2C(=O)NC(=O)/C(=C/c3ccc(-c4ccc(C(=O)O)c(Cl)c4)o3)C2=O)c1	none
Cc1cc(-c2ccc(C=C3C(=O)NC(=O)NC3=O)o2)ccc1[N+](=O)[O-]	Cy5 interf NS3h 0.76
Cc1cc(C=C2C(=O)NC(=S)NC2=O)c(C)n1-c1ccccc1	none
CC(C)Oc1ccccc1C=C1C(=O)NC(=O)NC1=O	HCV NS3h FP 42.4 | NS3h confirm inactive | SSB FP counter inactive | Cy5 SSB interf inactive | Cy5 fluor confirm inactive
O=C1NC(=S)NC(=O)C1=Cc1ccc(OCc2cccc(C(=O)O)c2)cc1	HCV NS3h FP 58.4 | NS3h confirm inactive | SSB FP counter 89.1 | Cy5 SSB interf inactive | Cy5 fluor confirm inactive
COc1ccccc1OCC(=O)N1CCN(C)CC1	none
O=Cc1cn(Cc2ccccc2F)c2ccccc12	none
O=C1CC(=O)N(c2ccc(F)cc2)C(=S)N1	none
O=C1NC(=S)NC(=O)C1=Cc1ccc(OCc2ccccc2)c(OCc2ccccc2)c1	none
COc1ccc(-c2ccc(C=C3C(=O)NC(=O)NC3=O)o2)c([N+](=O)[O-])c1	Cy5 interf NS3h 0.437
Cc1ccc(C=C2C(=O)NC(=S)N(c3ccccc3F)C2=O)s1	HCV NS3h FP 42.4
Cc1cc(OCC(=O)c2ccccc2)c2c3c(c(=O)oc2c1)CCC3	none
Oc1ccc(Br)cc1CN1CCN(Cc2ccc(F)cc2)CC1	none
COc1ccc(O)c(CN2CCN(Cc3ccc(F)cc3)CC2)c1	HCV NS3h FP 63.6, Cy5 interf NS3h 1.2 | NS3h confirm inactive | SSB FP counter inactive | Cy5 SSB interf inactive | Cy5 fluor confirm inactive
COc1ccc(C=C2C(=O)NC(=O)NC2=O)cc1OCc1ccc(Cl)cc1Cl	Cy5 interf NS3h 0.611
Cc1[nH]c2cc(S(=O)(=O)O)c(Oc3ccccc3)cc2c1CCN	HCV NS3h FP 46.0 | NS3h confirm inactive | SSB FP counter 97.6 | Cy5 SSB interf inactive | Cy5 fluor confirm inactive
Cc1c(C=O)c2ccccc2n1Cc1ccc(Cl)cc1	none
Cc1ccc(S(=O)(=O)n2cc(C=C3C(=O)NC(=O)NC3=O)c3ccccc32)cc1	Cy5 interf NS3h 0.696
O=[N+]([O-])c1ccc(N2CCOCC2)c(F)c1Br	none
CC1(C)CN1S(=O)(=O)c1ccc(Cl)cc1 (stereo not given)	none
COc1ccc(CN2CCNCC2)c(OC)c1	none
CC(C)OC(NC(=O)c1ccco1)C(Cl)(Cl)Cl (stereo not given)	none
O=C1NC(=S)N(c2ccccc2F)C(=O)C1=Cc1ccco1	HCV NS3h FP 106.1, Cy5 interf NS3h 0.649 | NS3h confirm 113.4 | SSB FP counter 123.1 | Cy5 SSB interf 0.766 | Cy5 fluor confirm inactive
Cc1ccc(C=C2C(=O)NC(=O)NC2=O)cc1[N+](=O)[O-]	none
Nc1ccc(Oc2ccc(N)c(N)c2)cc1N	Cy5 interf NS3h 0
O=C1/C(=C/c2ccccc2O)N2CCC1CC2	none
CC(=O)c1ccc(OC(=O)Cc2ccccc2)cc1	none
O=C1NC(=O)N(c2ccc(Br)cc2)C(=O)/C1=C/C=C/c1ccccc1	none
O=C(CN1CCCC1=O)NCc1ccccc1	none
COc1ccc(C=C2C(=O)NC(=O)NC2=O)c(OC)c1	HCV NS3h FP 61.3 | NS3h confirm inactive | SSB FP counter inactive | Cy5 SSB interf inactive | Cy5 fluor confirm inactive
O=c1oc2ccccc2c2c1C(c1ccccc1)c1c(c3ccccc3oc1=O)O2	none
O=C1NC(=S)NC(=O)C1=Cc1ccc(OCc2cccc3ccccc23)cc1	HCV NS3h FP 52.6 | NS3h confirm inactive | SSB FP counter 66.0 | Cy5 SSB interf inactive | Cy5 fluor confirm inactive
Cc1cccc(N2C(=O)/C(=C/c3ccc(OCc4cccc(C(=O)O)c4)cc3)C(=O)NC2=S)c1	none
O=C1NC(=O)N(c2ccc(Cl)cc2)C(=O)/C1=C/c1ccccc1	none
O=[N+]([O-])c1ccc(N2CCNCC2)cc1NCCOc1ccccc1	Cy5 interf NS3h 0.702
Cc1cc(/C=C2\C(=O)NC(=O)N(c3cccc(Br)c3)C2=O)c(C)n1C	none
CCCCCC1(C)NCCN2C(=O)CSC21 (stereo not given)	none
CN1CCN(c2ccc([N+](=O)[O-])c(NC3CC3)c2)CC1	none
COc1ccc(CN2CCNCC2)cc1OC	none
Cc1cc(C)cc(-n2c(C)cc(C=C3C(=O)NC(=O)NC3=O)c2C)c1	none
CCNc1cc2oc(=O)cc(C(F)(F)F)c2cc1C	none
COc1ccc(O)c(CN2CCN(Cc3ccc(Br)cc3)CC2)c1	none
COc1ccc(C(c2c(O)c3ccccc3oc2=O)c2c(O)c3ccccc3oc2=O)cc1Cn1nc(C)c([N+](=O)[O-])c1C	none
O=C1NC(=O)N(c2ccc3c(c2)OCO3)C(=O)/C1=C/c1ccc(OCc2cccc(C(=O)O)c2)cc1	HCV NS3h FP 47.7 | NS3h confirm inactive | SSB FP counter 57.5 | Cy5 SSB interf inactive | Cy5 fluor confirm 0.751
Cc1nc2ccc(I)cc2c(=O)n1-c1ccc([N+](=O)[O-])cc1Cl	none
CCc1ccc(CN2CCN(C(=O)COc3ccc(Cl)cc3)CC2)cc1	none
CCc1ccc(N2C(=O)NC(=O)/C(=C/C=C/c3ccco3)C2=O)cc1	HCV NS3h FP 41.8
COc1cccc(CN2CCN(C(=O)Cc3ccccc3)CC2)c1OC	none
O=C1NC(=S)N(c2ccccc2)C(=O)/C1=C/c1ccco1	HCV NS3h FP 93.6 | NS3h confirm 62.6 | SSB FP counter 100.0 | Cy5 SSB interf inactive | Cy5 fluor confirm 0.712
CCn1cc(C=C2C(=O)NC(=O)NC2=O)c2ccccc21	Cy5 interf NS3h 0.728
O=S(=O)(c1cc(Cl)c(O)c(Cl)c1)c1cc(Cl)c(O)c(Cl)c1	none
O=C(Nc1ccc(Br)cc1C(=O)c1ccccc1)c1ccc([N+](=O)[O-])cc1	none
O=C(NC(O)C(Cl)(Cl)Cl)C1CC=CCC1 (stereo not given)	none
CC(=O)NC1(c2ccccc2)CC(C)N(C)CC1C (stereo not given)	none
O=C1c2ccccc2-c2onc3c(Br)cc(N4CC4)c1c23	Cy5 interf NS3h 0.783
COC(=O)c1cccc(-c2ccc(C=C3C(=O)NC(=S)NC3=O)o2)c1	Cy5 interf NS3h 0.753
CN(C)C(=O)C(c1ccccc1)c1ccccc1	none
O=Cc1cn(Cc2ccc(Cl)c(Cl)c2)c2ccccc12	none

Screening data deposited in PubChem by Milwaukee Institute for Drug Discovery.
